# Source: PubChem (Broad Institute)
# Shown are actives, neighbours in structure and some others; about 2.8% of the full set was active somewhere.
# LMP1 NFkB inh: inhibitors of Epstein-Barr LMP1-induced NF-kappaB reporter. inhibition, % at 12.5 µM. actives 0.69% (n = 350,000). LMP1-induced NF-kappaB luciferase reporter cells, luminescence. AID 504558; in the data active = inhibition above about 41%; inconclusive = no clear call, values can overlap the other calls;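 note: 0% = neutral control wells and 100% = reference inhibitor control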
# PAX8 reporter: PAX8 transcriptional activity inhibition. RMG-I TPO-luciferase reporter, SteadyGlo, 24 h. inhibition, % at 12.6 µM. actives 1.2% (n = 360,000). AID 652154;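 active = mean replicate inhibition at least 60% with every replicate also reaching 60%; inconclusive = only one of the two criteria is met; inactive = mean below 60% and not all replicates reaching 60%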;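 note: luciferase light reporting Pax8 driven TPO promoter activity; plate controls were median of neutral control wells for no effect and mitoxantrone controls for full effect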
# Shn3 inh set2: inhibitors of Schnurri-3 3'UTR reporter in osteoblasts; Clone20 osteoblast Shn3 3'UTR firefly luciferase, 24 h; inhibition, % at 12.5 µM; actives 0.52% (n = 360,000); AID 588674;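 active = mean inhibition of at least 75% with every replicate also reaching 75%; inconclusive = mean inhibition at least 75% but some replicate below; inactive = mean inhibition below 75%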;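 note: 0% = median of neutral control wells and 100% = pilot-screen positive control compound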
# HIV Env fusion: blocks HIV Env-driven cell-cell fusion | inhibition, % at 12.3 µM | actives 1.1% (n = 360,000) | AID 651610 | HeLa-JRFL Env/CEM21 cell fusion, luciferase;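 active = mean replicate inhibition score of at least 50 and every replicate individually at or above 50; inconclusive = only one of the two criteria met; inactive = mean below 50 and not all replicates reaching 50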;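 note: 0% = plate neutral controls and 100% = maraviroc near 300 nM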
# Glyco luc inh: blocks N-linked glycosylation in D54 reporter cells | D54 ERlucT glycosylation luciferase reporter, 24 h; percent of 100 nM tunicamycin response | reporter increase, % at 12.5 µM | actives 0.23% (n = 360,000);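 active = mean luciferase reporter signal, scaled so untreated is 0 and the glycosylation-blocking control 100, at or above a set limit in every replicate; inconclusive = mean reaches the limit but not every replicate does; inactive = mean below the limit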;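 note: luciferase carries N-glycosylation sites so blocking glycosylation raises the light; 0% = median of neutral control wells and 100% = median of 100 nM tunicamycin wells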
# NSD2 HMT inh: inhibitors of human histone methyltransferase NSD2; NSD2 peptide methylation, AlphaScreen, 120 min; AID 743445; actives 0.54% (n = 310,000); O96028; inhibition, % at 12.5 µM; in the data active = inhibition above about 50%
# Alpha artifact: counter-screen for NSD2 inhibitors: AlphaScreen artifacts; AC35, µM (highest dose often 10 µM), for inactives: top-dose activity change, negative = signal loss; AID 1053174; AlphaScreen artifact counterscreen, preloaded methylated H4 peptide; actives 9.4% (n = 1,500); shares compounds with NSD2 HMT inh; call rule not given here
# Numbers without * were called inactive; ? = inconclusive; . = no result given; [ ] = dose if it differs, or a comment.
SMILES,LMP1 NFkB inh,PAX8 reporter,Shn3 inh set2,HIV Env fusion,Glyco luc inh,NSD2 HMT inh,Alpha artifact
C[C@@H]1CCCCO[C@H](CN(C)Cc2ccc(C(=O)O)cc2)[C@H](C)CN([C@@H](C)CO)C(=O)c2cc(NC(=O)c3ccncc3)ccc2O1,.,0,.,-14[16.7 µM],.,.,.
CCCN(CCC)CCCNC(=S)Nc1ccc2nc(N3CCN(CC)CC3)cc(C)c2c1,-15,-22,12,-15,-2,70*,-10%
COc1cc(/C=N/N=C2/C(=O)Nc3ccccc32)cc(OC)c1O,-6,7,-20,-128,4,67*,-14%
O=C(C[C@@H]1CC[C@H](NC(=O)c2ccc(F)cc2)[C@H](CO)O1)NCCc1ccncc1,.,0,.,12[16.7 µM],.,.,.
O=C(c1ccc2c(c1)OCO2)C1CCCN(Cc2ccc3cccc(F)c3n2)C1 (stereo not drawn),-7,15,5,-13,2,51*,-5%
O=C(OCc1cccc2ccccc12)C1CC(=O)N(c2ccccc2)C1 (stereo not drawn),-7,.,7,42,1,79*,-4%
COc1ccc(/C=C2/C(=O)N(c3c(F)c(F)c(F)c(F)c3F)N=C2C)cc1,-14,5,-33,-6,1,58*,2%
CCC(=O)N1C[C@H](O)COC[C@@H]2O[C@@H](CC(=O)N3CCCCC3)CC[C@H]21,.,10,.,-10[16.7 µM],.,.,.
CCc1cccc(NC(=O)C2CC2c2ccccc2)c1 (stereo not drawn),2,-28,-8,0,-2,-3,.
CCNCCC(CCC(C)C)c1ccc2c(c1)OCO2 (stereo not drawn),2,14,4,22,-4,57*,-3%
O=C(O)c1cccc(-n2cccc2/C=C\[N+](=O)[O-])c1,3,-3,6,14,-2,69*,-2%
CCN(CC)c1ccc(NC(=O)COC(=O)c2ccc3ccccc3n2)cc1,2,-4,10,-5,-1,107*,-10%
C=CCn1c(N)c(C(=O)NCC2CCCO2)c2nc3ccccc3nc21 (stereo not drawn),12,.,5,.,2,99*,12%
C[C@@H]1CN([C@H](C)CO)C(=O)c2c(c3ccccc3n2C)-c2ccccc2CO[C@@H]1CN(C)C(=O)CCC(F)(F)F,.,6,.,-24[16.7 µM],.,.,.
C=CCn1c(SCC(=O)N2CCN(c3ccccc3)CC2)nnc1-c1ccco1,-3,.,36,20,-2,84*,-5%
C[C@@H]1CN([C@H](C)CO)C(=O)c2cc(NC(=O)Cc3cn(C)c4ccccc34)ccc2O[C@@H]1CN(C)Cc1ccc2c(c1)OCO2,.,-10,.,.,.,.,.
O=C(Nc1cc(S(=O)(=O)Nc2ccc(Cl)cc2)ccc1O)c1ccc(S(=O)(=O)N2CCCCCC2)cc1,-10,8,3,-7,4,.,.
CCN(CC)CCNC(=O)c1ccc(CS(=O)(=O)c2ccccc2C)o1,-4,8,12,-2,-1,51*,-2%
CC(C)Cc1ccc(CN2CC[C@@H](NS(=O)(=O)c3ccccc3)C2)cc1,.,1,.,-9[16.7 µM],.,.,.
CCOC(=O)c1c[nH]c2nc(C)ccc2c1=O,-1,5,-8,-1,4,-1,.
CN1CCN(C2=C(NS(=O)(=O)c3ccccc3)C(=O)c3ccccc3C2=O)CC1,-12,.,5,.,0,48,.
O=C1NC[C@H](CCCCN2C[C@H](Cc3ccc(O)cc3)N(Cc3ccccc3)C(=O)C2=O)N(CCc2ccc(O)cc2)C1=O,.,-17,.,0,.,.,.
CN1CCN(/N=C/c2nc(-c3ccccc3Cl)n3ccccc23)CC1,10,-19,-2,1,-1,67*,-5%
CCOc1ccc(C(C)=O)cc1CSC(=N)N,0,-2,26,5,6,6,.
CC(=O)c1c(C)nc(-c2ccc(Cl)cc2)nc1N=CN(C)C,-27,.,-68,.,2,66*,-1%
COCCN(C(=O)CNC(=O)c1ccco1)C(C(=O)NC1CCCC1)c1ccc(OC)cc1 (stereo not drawn),-3,19,-9,-2,-1,110*,-2%
O=C1NC2=C(CCc3ccccc32)C(c2ccccc2)N1 (stereo not drawn),-7,17,-20,9,3,93*,-2%
Cc1ccc(-c2cnc3c(c2)C(=O)N([C@H](C)CO)C[C@H](C)[C@H](CN(C)C(=O)c2ccccc2)O3)cc1,.,-15,.,-1[16.7 µM],.,.,.
